# In the library only some 2.2% were active in any assay of this set; here they are far more common.
# TLR4 MyD88 comp: blocks binding of human TLR4 to MyD88. HeLa CL3-4 TLR4/MyD88 BLA complementation, FRET ratio. AID 861. O00206+Q99836. 200,000 compounds, 0.18% hits. inhibition, % at 8.4 µM; in the data active means inhibition above about 25%;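 further: 0% = vehicle and 100% = reference inhibitor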
# TLR9-MyD88 inh: TLR9-MyD88 interaction inhibition; inhibition, % at 4.98 µM; CHO BLA complementation TLR9-MyD88, CCF4 FRET ratio; 340,000 compounds, 0.21% hits; Q9NR96+Q99836; AID 504734;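 active means inhibition above the mean over all tested compounds plus 3 SD, cut at about 21% in these data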;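 further: 0% = DMSO only wells and 100% = clavulanate BLA inhibitor control wells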
# TMEM16A inh: inhibitors of mouse TMEM16A calcium-activated chloride channel. Q8BHY3. 310,000 compounds, 1.2% hits. HEK293 TMEM16A/YFP iodide influx fluorescence, ionomycin. normalized B-score (activity score, 25-100; higher = stronger inhibition) at 10 µM. AID 588511;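 active means ratio plate-corrected score three or more library SD toward inhibition, starting fluorescence score within five deviations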;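 further: score derived from kinetic fluorescence span divided by baseline fluorescence per well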
# Target sequence (Q8BHY3 whole entry, looked up): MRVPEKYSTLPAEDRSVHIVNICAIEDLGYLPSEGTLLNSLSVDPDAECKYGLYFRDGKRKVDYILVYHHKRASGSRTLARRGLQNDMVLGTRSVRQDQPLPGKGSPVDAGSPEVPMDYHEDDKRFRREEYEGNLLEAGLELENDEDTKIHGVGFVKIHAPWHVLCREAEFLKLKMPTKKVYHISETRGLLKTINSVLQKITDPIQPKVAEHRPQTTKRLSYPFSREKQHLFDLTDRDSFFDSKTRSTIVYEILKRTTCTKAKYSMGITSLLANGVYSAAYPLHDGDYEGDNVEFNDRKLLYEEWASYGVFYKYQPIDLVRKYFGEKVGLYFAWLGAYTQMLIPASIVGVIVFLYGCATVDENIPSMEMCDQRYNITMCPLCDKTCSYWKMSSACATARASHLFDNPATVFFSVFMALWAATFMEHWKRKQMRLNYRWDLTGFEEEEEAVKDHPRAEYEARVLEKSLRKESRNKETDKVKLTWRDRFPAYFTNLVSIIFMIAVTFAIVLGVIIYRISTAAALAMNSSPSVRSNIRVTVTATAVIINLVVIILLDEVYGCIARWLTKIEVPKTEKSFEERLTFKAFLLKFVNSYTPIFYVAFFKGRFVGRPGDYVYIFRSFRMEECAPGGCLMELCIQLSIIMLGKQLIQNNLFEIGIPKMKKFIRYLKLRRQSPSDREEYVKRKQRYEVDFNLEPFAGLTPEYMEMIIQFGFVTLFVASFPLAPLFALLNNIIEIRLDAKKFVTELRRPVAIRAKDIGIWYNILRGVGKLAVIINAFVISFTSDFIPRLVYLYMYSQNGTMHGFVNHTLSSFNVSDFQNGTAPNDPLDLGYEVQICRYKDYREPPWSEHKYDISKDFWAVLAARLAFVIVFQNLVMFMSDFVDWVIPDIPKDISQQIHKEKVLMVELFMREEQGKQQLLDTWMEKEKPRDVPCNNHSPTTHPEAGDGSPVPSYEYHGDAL
# GRK2 aptamer HTS: inhibitors of human GRK2 displacing RNA aptamer; P25098; bead flow cytometry, FAM-aptamer displacement from GRK2; inhibition of aptamer binding, % at 10 µM; 330,000 compounds, 0.59% hits; AID 488847;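 active means inhibition of aptamer binding above 40%, roughly 3 SD of noise, on plates passing a quality check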;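 further: median bead fluorescence of bound FAM aptamer so fluorescent compounds give negative values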
# TMEM16A act: activates or potentiates the mouse TMEM16A chloride channel; HEK293 TMEM16A/YFP-H148Q/I152L, iodide quench fluorescence; active compounds read low; B-score at 10 µM; 340,000 compounds, 0.3% hits; AID 623877;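 active means fluorescence-ratio B-score plate-corrected deviation score at least 3 library SD below zero, with starting fluorescence score within 5 deviations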;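 further: channel opened by trigger with iodide after compound preincubation; score built on the fluorescence ratio of max minus min over baseline; more negative score means more quench and so TMEM16A activation or potentiation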
# NOD2-RIPK2 inh: inhibitors of human NOD2-RIPK2 interaction; AID 624267; CHO BLA complementation NOD2-RIPK2, CCF4 ratio; 360,000 compounds, 0.38% hits; inhibition, % at 4.98 µM; O43353; in the data active means inhibition above about 21%;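 further: 0% = vehicle only and 100% = reference blocker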
# NOD2-RIPK2 conf: NOD2-RIPK2 interaction inhibition confirmed | shares compounds with NOD2-RIPK2 inh | CHO cells, NOD2-RIPK2 BLA complementation, CCF4 FRET | inhibition, % at 4.98 µM | 1,200 compounds, 70% hits | AID 624370;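 active means mean inhibition across replicates above a set limit taken from the earlier primary screen, cut at about 21% in these data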;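 further: 0% = DMSO-only wells and the high end = clavulanate BLA-blocked wells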
# NOD2 BLA counter: hits BLA reporter in NOD2-RIPK2 inhibitor counterscreen; shares compounds with NOD2-RIPK2 inh; CHO BLA reporter, CCF4 FRET ratio; inhibition, % at 4.98 µM; 1,200 compounds, 57% hits; AID 624371;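 active means mean inhibition above the low-control mean inhibition plus three low-control SD, cut at about 11% in these data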;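 further: 0% = DMSO only wells and 100% = clavulanate high control wells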
# * marks the source's active call; other numbers are inactive results; i = inactive; x = no result given; ! = not active in a repeat.
SMILES,TLR4 MyD88 comp,TLR9-MyD88 inh,TMEM16A inh,GRK2 aptamer HTS,TMEM16A act,NOD2-RIPK2 inh,NOD2-RIPK2 conf,NOD2 BLA counter
CC(C)=CCc1c2c(c(O)c3c(=O)c4c(oc13)-c1cc(O)c(O)cc1OC4C=C(C)C)C=CC(C)(C)O2 (centres undefined),x,x,i,1.0,x,x,x,x
COc1ccc(OC)c(C=C2CCc3ccccc3C2=O)c1,x,x,x,x,x,-8.0,x,x
NC(=S)N/N=C1/CCSc2ccc3ccccc3c21,0.2,3.4,i,0.0,i,23.5*,0.6,-2.2
CCN(CC)CCOC(=O)/C=C/c1ccccc1,x,0.4,i,0.0,i,-7.2,x,x
N#CC1=C(N)Oc2cc(N)ccc2C1c1ccccc1Cl (centres undefined),x,-4.0,i,1.0,i,27.6*,-1.6,-1.0
O=C(NCc1cccnc1)/C(=C\c1ccc(-c2ccc(Br)cc2)o1)S(=O)(=O)c1ccccc1,9.1,-6.0,i,0.0,i,32.9*,30.4*,-1.1
O=C(CN(c1cccc(C(F)(F)F)c1)S(=O)(=O)c1ccc(Cl)c([N+](=O)[O-])c1)NCc1ccc(F)cc1,6.8,5.9,i,0.0,i,23.3*,28.9*,-1.5
C/C(=N\NC(=S)NC1CCCCC1)c1cccc(Br)c1,2.1,-3.8,i,0.0,i,32.3*,-1.8,-2.7
COc1ccc2ccccc2c1-c1sc(Nc2ccccc2)n[n+]1-c1ccc(F)cc1,x,8.2,100*,0.0,i,31.7*,19.6,2.8
Cc1ccc(S(=O)(=O)N2[C@H](CC(=O)Oc3ccccc3)OC[C@@H]2C(C)C)cc1,x,x,x,x,x,-7.7,x,x
CN(CC(CC(=O)Nc1nncs1)c1ccccc1)S(=O)(=O)c1ccccc1 (centres undefined),-9.7,-4.0,i,1.0,i,-13.0,x,x
Cc1cccc(CS(=O)(=O)c2ncc(Cl)c(C(=O)NCc3ccccc3)n2)c1,x,2.0,i,3.0,i,56.9*,69.0*,14.9*
COc1ccccc1NS(=O)(=O)c1c(C)[nH]c(C)c1C(=O)N1CCCC1,x,-8.8,i,3.0,i,35.6*,-4.6,-7.3
COc1ccc(N2C(=O)C(CC(=O)Nc3ccc(Cl)cc3)N(NC(=O)c3cccc(F)c3)C2=S)cc1 (centres undefined),x,-4.2,i,2.0,i,8.3,x,x
Cc1ccc(S(=O)(=O)/N=c2\ccc(Cl)cn2C(F)F)cc1,-10.1,-1.1,i,1.0,i,5.4,x,x
COc1ccc(NC(=O)CC2C(=O)N(c3ccc(OC)cc3)C(=S)N2NC(=O)c2cccc(F)c2)cc1 (centres undefined),-17.6,6.6,i,0.0,i,22.4*,4.8,-3.1
O=C(Nc1cccc(Cl)c1)c1nc[nH]c1C(=O)NCCCNC(=O)c1[nH]cnc1C(=O)Nc1cccc(Cl)c1,x,-5.6,x,0.0,i,-9.2,x,x
O=C(Cn1ncc(Cl)c(Cl)c1=O)N1CCN(S(=O)(=O)c2ccc3ccccc3c2)CC1,18.8,11.3,i,0.0,i,49.9*,67.7*,14.7*
CC(=O)N1CCC(C(=O)N2c3ccccc3N=C(c3ccc(C(F)(F)F)cc3)C2C(=O)NC2CCCC2)CC1 (centres undefined),x,x,x,x,x,1.8,x,x
O=C(C[C@@H]1C[C@@H]2c3cc(NC(=O)C4CCOCC4)ccc3O[C@@H]2[C@H](CO)O1)NCc1ccccn1,x,9.0,x,x,x,-8.0,x,x
O=c1oc2cc(O)ccc2cc1-c1nc2ccccc2o1,x,x,x,x,x,56.9*,54.2*,68.5*
Cc1ccc(S(=O)(=O)N2CCCCC2)cc1NC(=O)Cn1ncc(Cl)c(Cl)c1=O,x,19.9,x,8.0,i,43.7*,45.4*,12.4*
COc1ccc(-n2nc([N+](=O)[O-])c(=NCCCN3CCCC3=O)n2O)cc1,-9.4,3.7,i,0.0,i,-14.1,x,x
CC(=O)Nc1ccc(N2C(=O)c3cccc4c(O)ccc(c34)C2=O)cc1,x,17.1,i,5.0,i,26.9*,24.7*,28.2*
CC(=O)Oc1c(-c2ccco2)oc2ccccc2c1=O,7.6,20.0,i,1.0,i,27.5*,31.4*,30.2*
SMILES,TLR4 MyD88 comp,TLR9-MyD88 inh,TMEM16A inh,GRK2 aptamer HTS,TMEM16A act,NOD2-RIPK2 inh,NOD2-RIPK2 conf,NOD2 BLA counter
CCCCNc1c(-c2ccc(OC)c(SC3CCCCC3)c2)nc2ccc(C)cn12,x,-7.1,x,37.0,i,52.5*!,20.3,10.1
COc1cc2c3nnc(-c4ccc(F)cc4)c-3cn(Cc3ccccc3)c2cc1OC,21.8,12.0,i,0.0,i,66.5*,66.0*,66.4*
COc1ccc(CCN2CC(C(=O)N(C)Cc3ccccc3OC)CCC2=O)cc1 (centres undefined),x,11.5,i,2.0,i,1.8,x,x
COc1ccc(C(=O)/C=C/C(=O)N(CC(=O)NC2CCCCC2)Cc2cccs2)c(O)c1,23.7,18.3,i,0.0,i,74.4*,85.0*,17.2*
CCS(=O)(=O)N1CCC2(CC1)OCCN2S(=O)(=O)c1ccc(C)cc1,x,7.6,i,0.0,i,-0.1,x,x
O=C(Nc1ccc(Cl)c(Cl)c1)c1csc(-c2ccccc2)n1,6.3,-2.0,i,0.0,i,3.4,x,x
Cc1c(C(=O)OC(C)C)sc(NC(=O)c2cnccn2)c1C(=O)OC(C)C,x,-5.1,x,x,i,-3.8,x,x
CC(=O)OC[C@]1(OC(C)=O)C[C@@]23CC[C@H]4[C@@](C)(CCC[C@@]4(C)C(=O)O)[C@@H]2CC[C@@H]1C3,-8.2,6.3,i,2.0,i,-1.2,x,x
COc1ccc(CC(=O)NCCC2=CCCCC2)cc1,-13.4,-8.3,i,0.0,i,-6.2,x,x
COc1cccc(OC)c1C(=O)NC(=S)Nc1ccc2oc(-c3ccncc3)nc2c1,-1.7,-21.0,i,4.0,i,63.9*,-10.2,-1.9
CC1=NNC(=O)/C1=C\c1cn(-c2ccccc2)nc1-c1ccccc1,6.8,3.0,i,0.0,i,54.4*,60.3*,5.3
COc1ccc(C2CC(c3c(O)cc(C)oc3=O)=NCCS2)c(OC)c1 (centres undefined),10.0,15.5,i,3.0,i,22.7*,15.5,3.5
Cc1cc(-c2cccs2)c2c(N)c(C(=O)c3ccc4c(c3)OCO4)sc2n1,9.2,18.3,i,7.0,i,-1.7,x,x
Cc1onc(-c2ccccc2)c1C(=O)Nc1nnc(C(C)C)s1,x,2.2,i,1.0,i,-5.6,x,x
Cc1ccccc1CN(C)CCS(=O)(=O)c1cc(Cl)ccc1Cl,x,-8.2,i,0.0,i,27.9*,-2.2,-3.8
